Assay results reported in PubChem BioAssay (NCATS).
Several values for one entry are separate records, joined by “and”; a condition that tells them apart may be missing. Equal entries are not always repeated. Inconclusive results are not listed. Activity calls are given as the source filed them. Unless noted, the call rests on the fitted dose curve; in most records, active means well fitted curve in the direction sought with a large enough effect; inconclusive means small, poorly fitted or top-dose-only effect, or another doubt; inactive means no such curve, though single readings can be large or run the other way.

Assay: qHTS Assay for Identifying Gametocytocidal Compounds (AID 743244); further: potency means the concentration at half of the fitted maximal effect;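 on max response: on the % scale 0 is the no-effect control and ±100 the full control effect; actives lower the fluorescent signal which means gametocytes are killed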
Settings: P. falciparum 3D7 stage III-V gametocytes, alamarBlue, 72 h; max response: stronger effect = lower value
Method in brief: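 Using 20,000 stage III–V 3D7 gametocytes per well, compounds were incubated 72 h under 37 °C/5% CO2. Viability was then assessed by 24 h alamarBlue reduction, measured fluorometrically at 525/598 nm.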

| SMILES | Potency | max response |
| --- | --- | --- |
| CO[C@H]1O[C@@H]2O[C@@]3(C)CC[C@H]4[C@H](C)CC[C@@H]([C@H]1C)[C@@]24OO3 | 0.0833 µM (active) |  |
| Cc1ccc(S(=O)(=O)NC(=O)N[C@@H](C)Cc2ccccc2)cc1 |  | 23.6% (inactive) |
| OC[C@@H](O)C(O)[C@H](O)CO |  | 3.78% (inactive) |
| NC(=O)[C@@H]1CCCN1C(=O)[C@H](Cc1cnc[nH]1)NC(=O)[C@@H]1CCC(=O)N1 |  | 7.17% (inactive) |
| C=CC[N+]1([C@H]2C[C@H]3[C@@H]4CC[C@H]5C[C@H](O)[C@@H](N6CCOCC6)C[C@]5(C)[C@H]4CC[C@]3(C)[C@H]2OC(C)=O)CCCC1 |  | -0.733% (inactive) |
| Cn1cc(NC(=O)c2cc(NC(=O)c3cc(NC=O)cn3C)cn2C)cc1C(=O)NCCC(=N)N |  | 6.22% (inactive) |
| CC(=O)Oc1cc(C(F)(F)F)ccc1C(=O)O |  | 17% (inactive) |
| COC(=O)CCC[N+](C)(C)C |  | -8.11% (inactive) |
| Cc1c(N)nc([C@H](CC(N)=O)NC[C@H](N)C(N)=O)nc1C(=O)N[C@H](C(=O)N[C@H](C)[C@@H](O)[C@H](C)C(=O)N[C@H](C(=O)NCCc1nc(-c2nc(C(=O)NCCCCN=C(N)N)cs2)cs1)[C@@H](C)O)[C@@H](O[C@@H]1O[C@@H](CO)[C@@H](O)[C@H](O)[C@@H]1O[C@H]1O[C@H](CO)[C@@H](O)[C@H](OC(N)=O)[C@@H]1O)c1cnc[nH]1 |  | -1.54% (inactive) and 0.24% (inactive) |
| O=C(O)c1ccc(OCCn2ccnc2)cc1 |  | 0.359% (inactive) |
| CC(=O)OCC(=O)[C@@]1(O)CC[C@H]2[C@@H]3CCC4=CC(=O)CC[C@]4(C)C3=CC[C@@]21C |  | -8.18% (inactive) |
| CCN(CC)CCC(=O)N1c2ccccc2Sc2ccc(Cl)cc21 |  | 2.51% (inactive) |
| O=C1NCCN1c1ncc([N+](=O)[O-])s1 |  | -6.09% (inactive) |
| O=C1CCC(=O)N1CO |  | -5.34% (inactive) |
| CS(=O)(=O)c1ccc([C@@H](O)[C@@H](COC(=O)CN)NC(=O)C(Cl)Cl)cc1 |  | 0.65% (inactive) |
| Cc1ccc(C(C)(C)c2ccc(C)cc2)cc1 |  | 17% (inactive) |
| CC1(C)C(\C=C/C=C\C=C/C=C2/N(CCCCS(=O)(=O)O)c3ccc4ccccc4c3C2(C)C)=[N+](CCCCS(=O)(=O)[O-])c2ccc3ccccc3c21 |  | 2.8% (inactive) |
| CC1CC(O)CC(C)(C)C1 (configuration not stated) |  | -5.15% (inactive) |
| CCC(C(=O)NC(N)=O)c1ccccc1 (configuration not stated) |  | 7.61% (inactive) |
| CN(C)CCOc1ccc(/C(=C(/CCCl)c2ccccc2)c2ccccc2)cc1 |  | 7.93% (inactive) |
| COc1ccc2cc([C@H](C)CO)ccc2c1 |  | 13.6% (inactive) |
| CCCOC(=O)c1ccccc1O |  | -13% (inactive) |
| CCCCC[C@H](O)/C=C/[C@H]1[C@H](O)CC(=O)[C@@H]1C/C=C\CCCC(=O)O |  | 5.55% (inactive) |
| COc1ccc(/C=N/NC(=O)c2ccncc2)c(C(=O)O)c1OC |  | 9% (inactive) |
| CCN1\C(=C/C=C/C=C/c2sc3ccccc3[n+]2CC)Sc2ccccc21 | 11.2 µM (active) |  |
| CCCC(=O)Nc1c(I)cc(I)c(CC(CC)C(=O)O)c1I (configuration not stated) |  | 15% (inactive) |
| COc1ccccc1N1CCN(CCCC(=O)c2ccc(F)cc2)CC1 |  | 18% (inactive) |
| CN(C)CCCSc1ccccc1NC(=O)/C=C/c1ccccc1 |  | -4.09% (inactive) |
| CC(=O)N[C@@H]([C@@H](O)[C@H](O)[C@H](O)CO)[C@@H](O)CC(=O)C(=O)O |  | 14.7% (inactive) |
| O=P(O)(O)OC[C@H](O)CO |  | -1.62% (inactive) |

Assay: qHTS profiling for inhibitors of Plasmodium falciparum (3D7) proliferation (AID 743322; call rule not given here;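 further: infected erythrocytes exposed to compound for 72 h before lysis; 100% = DMSO vehicle wells and 0% = 0.29 µM artemisinin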)
Settings: P. falciparum 3D7 proliferation; at 28.7 µM (top of the series) unless noted
Method in brief: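 Erythrocytes infected with P. falciparum (0.3% parasitemia, 2.5% hematocrit) incubated with compounds 72 h at 37 C, 5% CO2. Lysis with saponin/Triton buffer containing SYBR Green I, overnight at room temperature in the dark; DNA fluorescence (485/535 nm) normalised to 0.29 uM artemisinin and DMSO.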

| SMILES | remaining parasite growth % (stronger effect = lower value) |
| --- | --- |
| CO[C@H]1O[C@@H]2O[C@@]3(C)CC[C@H]4[C@H](C)CC[C@@H]([C@H]1C)[C@@]24OO3 | -0.372% [at 57.5 µM] |
| CCN(CC)C(=S)S | 87.7% |
| Cc1c(N)nc([C@H](CC(N)=O)NC[C@H](N)C(N)=O)nc1C(=O)N[C@H](C(=O)N[C@H](C)[C@@H](O)[C@H](C)C(=O)N[C@H](C(=O)NCCc1nc(-c2nc(C(=O)NCCCCN=C(N)N)cs2)cs1)[C@@H](C)O)[C@@H](O[C@@H]1O[C@@H](CO)[C@@H](O)[C@H](O)[C@@H]1O[C@H]1O[C@H](CO)[C@@H](O)[C@H](OC(N)=O)[C@@H]1O)c1cnc[nH]1 | 83.7% |
| C#C[C@]1(O)CC[C@@H]2[C@H]3CCC4=CC(=O)CC[C@H]4[C@H]3C(=C)C[C@@]21CC | 38.1% |
| CCN(CC)CCOCCOC(=O)C(CC)(CC)c1ccccc1 | 90.6% |
| C[C@H]1[C@@H](OC(=O)CCC(=O)O)O[C@@H]2OC3(C)CC[C@H]4[C@H](C)CC[C@@H]1[C@@]24OO3 | -0.578% |
| C=Cc1c(C)c2cc3nc(cc4[nH]c(cc5nc(cc1[nH]2)C(C)=C5CCC(=O)OC)c(CCC(=O)O)c4C)[C@@]1(C)C3=CC=C(C(=O)OC)[C@H]1C(=O)OC | -0.398% [at 9.63 µM] |
